Assay outcomes: PubChem, several laboratories
PAFAH1B2 inh: PAFAH1B2 (human) inhibition | AID 492953 | recombinant PAFAH1B2, FP-rhodamine activity probe, fluorescence polarization | P68402 | inhibition, % at 3.39 µM | 340,000 tested, 1.2% active;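 active means inhibition above the mean of all tested compounds plus 3 SD, cut at about 24% in these data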;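 further: 0% = enzyme with DMSO and 100% = wells lacking PAFAH1B2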
Target sequence (P68402 whole entry, looked up): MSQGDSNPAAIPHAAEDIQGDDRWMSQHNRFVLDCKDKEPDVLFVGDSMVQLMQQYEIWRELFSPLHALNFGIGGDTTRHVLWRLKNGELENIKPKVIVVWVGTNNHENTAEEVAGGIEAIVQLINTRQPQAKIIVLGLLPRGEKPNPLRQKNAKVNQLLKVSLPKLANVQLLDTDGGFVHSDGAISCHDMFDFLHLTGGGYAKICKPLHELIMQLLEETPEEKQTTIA
ATG4B inh: inhibitors of human ATG4B cysteine protease; Q9Y4P1; ATG4B cleavage of LC3-PLA2, NBD-HPC fluorescence, 1 h; inhibition, % at 8.33 µM; 340,000 tested, 0.51% active; in the data active means inhibition above about 40%
PAFAH2 FP inh: inhibitors of human PAFAH2 | Q99487 | recombinant PAFAH2, FP-rhodamine activity probe, fluorescence polarization | inhibition, % at 3.39 µM | 340,000 tested, 0.99% active | AID 492956;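 active means inhibition above the mean over all tested compounds plus 3 SD, cut at about 30% in these data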;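 further: inhibitors block probe labeling of enzyme so polarization drops; 0% = enzyme with DMSO and 100% = wells lacking PAFAH2 protein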
DAGLB inh: blocks human DAGLB lipase activity; Q8NCG7; HEK293T DAGLB membrane lysate, EnzChek fluorogenic substrate; inhibition, % at 5.17 µM; 340,000 tested, 0.059% active; AID 504411; in the data active means inhibition above about 34%;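 further: 0% = enzyme with vehicle and 100% = wells lacking enzyme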
pPAFAH FP inh: inhibitors of human plasma PAF acetylhydrolase (pPAFAH); recombinant pPAFAH, FP-rhodamine probe fluorescence polarization; inhibition, % at 3.39 µM; 330,000 tested, 1.5% active;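 active means inhibition above the mean inhibition across the screen plus 3 SD, cut at about 25% in these data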;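 further: inhibitors block binding of the rhodamine activity-based probe so polarization drops; 0% = enzyme with DMSO and 100% = wells lacking pPAFAH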
PAFAH1B3 FP inh: PAFAH1B3 (human) inhibition; Q15102; recombinant PAFAH1B3, FP-rhodamine probe, fluorescence polarization; inhibition, % at 3.39 µM; 340,000 tested, 0.28% active; AID 492972;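 active means inhibition above the screen-wide average of all tested compounds plus 3 SD, cut at about 25% in these data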;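 further: 0% = enzyme with DMSO only and 100% = wells lacking PAFAH1B3 protein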
Target sequence (Q15102 whole entry, looked up): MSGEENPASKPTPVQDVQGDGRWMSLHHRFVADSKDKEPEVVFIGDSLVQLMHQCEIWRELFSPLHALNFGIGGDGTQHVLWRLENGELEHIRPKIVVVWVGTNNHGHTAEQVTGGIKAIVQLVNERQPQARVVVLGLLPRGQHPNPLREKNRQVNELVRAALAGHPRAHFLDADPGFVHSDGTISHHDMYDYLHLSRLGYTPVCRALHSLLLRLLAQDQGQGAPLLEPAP
* = called active by the depositor; . = no result shown; ! = not active in a repeat. Rows were chosen to be rich in hits. Some 3% of all compounds tested hit in one or more screens of this group.

SMILES	PAFAH1B2 inh	ATG4B inh	PAFAH2 FP inh	DAGLB inh	pPAFAH FP inh	PAFAH1B3 FP inh
NC(=O)Cc1nc(-c2ccc(Br)cc2)cs1	-1	27	5	1	0	7
CC1CCN(S(=O)(=O)c2ccc(NC(=O)C3CC3)cc2)CC1	25*	-2	-5	-3	5	0
O=C(NCCSc1ncc(-c2ccc(F)cc2)[nH]1)c1ccc2c(c1)OCO2	33*	0	3	-2	1	2
CC(CNC(=O)c1ccccc1[N+](=O)[O-])NC(=O)c1ccccc1[N+](=O)[O-] (stereo not drawn)	2	-4	0	1	2	0
Cc1cccc(Oc2nc(CN3CCOCC3)nc3sc4c(c23)CCCC4)c1	3	3	-2	-4	31*	2
COc1ccc(S(=O)(=O)Nc2cccc3c2O[C@H](CN(C)C(=O)Nc2c(C)noc2C)[C@@H](C)CN([C@H](C)CO)C3=O)cc1	-1	-3	-2	-1	2	3
COc1ccc(C)cc1NC(=O)c1ccc(NS(=O)(=O)c2cccs2)cc1	-2	-4	6	0	32*	-4
COc1ccccc1-c1n[nH]c(=S)n1N	3	0	2	2	-4	8
CC1=NN(c2ccccc2)C(=O)C1C=Nc1ccc(N(C)C)cc1 (stereo not drawn)	.	-5	.	.	34*	.
Cc1ccc(N=Cc2cc3c(cc2[N+](=O)[O-])OCO3)cc1[N+](=O)[O-]	.	4	.	.	31*	.
CC(C)(C)n1cnc2cc(NCc3ccc(Br)cc3)ccc21	34*	0	1	-6	8	6
O=C(N/N=C/c1ccc(O)c(Br)c1)c1cc2c(ccc3ccccc32)o1	-2	-11	-6	-20	.	-4
CCOC(=O)c1c(OCC)[nH]c2c1cc(O)c1ccccc12	11	22	8	6	27*	11
CC1(C)CC(=O)C(C=Nc2ccc(O)c(N=CC3=C(O)CC(C)(C)CC3=O)c2)=C(O)C1	1	-7	55*	3	33*	9
O=C(CSc1nc2ccccc2c(=O)n1-c1ccc(F)cc1)Nc1ccc(C(=O)O)cc1	4	9	2	0	5	3
C[C@@H]1CN([C@H](C)CO)C(=O)c2cc(Br)cnc2O[C@H]1CN(C)C(=O)Nc1ccccc1F	.	.	.	-2	.	.
Cc1ncc(CO)c2cc(S(=O)(=O)c3ccc(F)cc3)c(=O)oc12	3	-4	1	1	-3	-7
O=C(NNC(=O)c1ccccc1O)c1ccc(Cl)c(S(=O)(=O)N2CCc3ccccc32)c1	1	20	14	10	30*	4
O=C(COC(=O)c1cnc(Cl)c(Cl)c1)NC1CCCC1	.	.	.	-3	.	.
Cc1nc2nc[nH]n2c(=O)c1NC(=O)CC12CC3CC(CC(C3)C1)C2	25*	-5	36*!	3	3	8
O=C(COC(=O)/C=C/c1ccc(OC(F)F)cc1)NC(=O)NC1CCCCC1	4	-9	17	-4	5	2
O=C(Nc1nc(-c2ccco2)c(-c2ccco2)s1)C1CCC1	-4	8	5	2	28*	4
COc1cccc(NC(=O)c2ccc(N3C(=O)C4CC=CCC4C3=O)cc2)c1 (stereo not drawn)	7	-16	0	1	-3	9
Cc1cccc(C(=O)NNC(=O)C23CC4CC(CC(C4)C2)C3)c1O	37*	-5	31*	8	11	5
C/C(=N\OCc1nc2ccccc2c(=O)n1/N=C/c1cc([N+](=O)[O-])ccc1O)c1ccccc1	0	-6	25	8	62*	18
SMILES	PAFAH1B2 inh	ATG4B inh	PAFAH2 FP inh	DAGLB inh	pPAFAH FP inh	PAFAH1B3 FP inh
Cc1ccc(CC2SC(N=C(N)N)=NC2=O)cc1 (stereo not drawn)	3	3	-1	1	-2	0
COc1ccc2[nH]c(C(=O)O)c(NS(=O)(=O)c3ccc(F)cc3)c2c1	27*	-2	5	0	4	8
COc1cc(OC)c(C(=O)c2ccccc2[N+](=O)[O-])c(OC)c1	.	.	.	-5	.	.
CCOC(=O)c1c(-c2ccc(C)o2)csc1NC(=O)CSc1nncs1	1	-4	0	0	25*	0
CC(C)NC(=S)N/N=C1\CCCCC1C1CCCCC1 (stereo not drawn)	29*	5	5	-7	8	7
C/C(CC(=O)NC1CCCCC1)=N\NC(=O)Cc1ccc(-c2ccccc2)cc1	4	-12	5	0	4	-1
O=C(Cn1cnc2scc(-c3ccccc3)c2c1=O)NCc1ccco1	-2	-6	-1	3	25*	0
CCC1=NN2C(=N)/C(=C\c3ccc(SCc4ccco4)o3)C(=O)N=C2S1	-13	17	-19	9	-9	-66
Cc1nc2sc3c(c2c(=O)o1)CCCC3	6	-7	7	0	8	5
CC(C)(C)OC(=O)N1Cc2[nH]c3ccccc3c2C[C@@H]1C(=O)O	3	-3	-3	2	3	0
CC1CCc2c(sc(NS(=O)(=O)c3ccccc3)c2C(=O)OC(C)C)C1 (stereo not drawn)	3	5	6	-2	25*	-2
COc1ccc(NS(=O)(=O)c2ccc(C)c(C(=O)N(C)Cc3ccc(C)cc3)c2)cc1	-1	-6	7	-2	28*	9
Cc1nc(SCC(=O)NCc2ccco2)c2c(C)c(C)sc2n1	-1	3	-7	-3	0	5
COCCNC(=S)Nc1ccc(N2CCOCC2)c(S(=O)(=O)Nc2ccc(Cl)cc2)c1	.	.	.	-4	.	.
Oc1c(Cl)cc(CN2CCOCC2)c2cccnc12	5	-5	7	2	28*	8
O=C(NCc1ccco1)c1c2c(nc3ccccc13)CCC2	4	8	15	1	27*	6
CC(C)(C)OC(=O)N(CCc1ccccc1)Cc1cccc(OCc2cccc(NC(=O)C3CCCC3)c2)c1	-3	.	-15	-18	.	-5
CCOC(=O)/C=C/C(=O)Nc1cc(S(=O)(=O)Nc2ccc(OC)cc2)ccc1N1CCOCC1	1	-5	6	-2	.	2
O=C(CN1CCCCC1)NCC1(c2ccccc2)CCCC1	29*	4	-2	-1	4	2
CCC(C(=O)N1CCOCC1)n1nc(C)c2c(C)n(-c3ccccc3)nc2c1=O (stereo not drawn)	4	-6	6	2	5	7
Cc1ccc([N+](=O)[O-])c(-c2n[nH]c(=S)n2-c2cccc(Cl)c2)c1	31*	6	5	3	3	10
C=CCc1cccc(/C=N/NC(=O)c2ccc3nc[nH]c3c2)c1O	-1	-15	-13	4	-6	19
CC1(C(=O)OCC(=O)Nc2ccccc2Cl)CC1(Cl)Cl (stereo not drawn)	1	4	1	-3	6	8
